# Rows were chosen to be rich in hits. Some 2.1% of all compounds tested hit in one or more screens of this group.
# eIF4H inh: inhibitors of RNA binding by human eIF4H | Q15056 | eIF4H fluorescence polarization binding assay | inhibition, % at 35 µM | 0.94% of 290,000 active;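 further: calls also rest on retests at 20 µM and on dose response follow-up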
# MLLE-PAM2 inh: blocks PAM2 peptide binding to the PABP1 MLLE domain | P11940 | GST-MLLE / FITC-PAM2 fluorescence polarization | inhibition, % at 20 µM | 0.36% of 360,000 active | AID 588489; in the data active means inhibition above about 35%, passing the limit was not always enough;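 further: plate controls were DMSO wells with GST-MLLE for no effect and wells lacking GST-MLLE protein for full effect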
# NRP1-CendR mod: NRP-1/CendR interaction modulation | FAM-RPARPAR peptide binding to NRP-1, fluorescence polarization | inhibition, % at 25 µM | 0.85% of 360,000 active;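 active means inhibition or corrected inhibition above about 18%, plus a signal ratio from 0.5 to 1.5, limit read from the data, passing the limit was not always enough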
# PABP FP inh: PABP-poly(A) binding inhibition; P11940; PABP-poly(A) RNA binding, fluorescence polarization; AID 2014; inhibition, % at 35 µM; 1% of 290,000 active;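 further: calls also rest on retests at 20 µM and on dose response follow-up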
# Starred values were filed as active, the others as inactive; ? = inconclusive; . = not tested or not shown; + = active, no number. Unless noted, how the calls were made is not given here.
SMILES,eIF4H inh,MLLE-PAM2 inh,NRP1-CendR mod,PABP FP inh
COc1ccc(NCC(=O)N/N=C/C=C/c2ccccc2[N+](=O)[O-])cc1,-2.1,12.2,-3.5,66.2*
COc1cc(C)cc(C(=O)O)c1C1=C(O)c2cccc(O)c2C(=O)C1=O,.,2.8,27.8*,.
Cc1ccc(C(C)(C)C)cc1S(=O)(=O)Nc1cccc(C(=O)N2CCN(c3ccccn3)CC2)c1,.,0.9,-2.9,.
CC1(C)S[C@@H]2[C@H](NC(=O)COc3ccccc3)C(=O)N2C1C(=O)OCC1CCCCC1 (stereo partly specified),.,7.7,25.4*,.
CCOC(=O)[C@@H]1[C@H]2COc3ccccc3[C@@H]2N2C(=O)N(c3cccc(Cl)c3)C(=O)[C@]12C,-11.8,8.0,27.6*,5.2
O=C(COc1ccc(Cl)cc1Cl)Nc1noc2ccccc12,-6.3,3.5,22.1*,-1.2
CC(=O)Nc1sc2c(c1C#N)CC(C)(C)NC2(C)C,-5.1,6.0,8.1,-1.9
Nc1cc2nc3ccccc3oc-2cc1=O,92.5,12.2,-70.8,78.2*
CN(CC(=O)Nc1ccc(F)cc1)C(=O)COC(=O)c1ccc(-c2ccccc2)cc1,.,-5.7,-6.2,.
COc1ccc(S(=O)(=O)NCC(=O)N(Cc2ccco2)C(C(=O)NC(C)(C)C)C(C)C)cc1 (stereo unspecified),7.1,-3.5,0.1,-3.2
COc1ccc(C(=O)/C=C2/C(=O)Nc3ccccc32)cc1,-2.2,2.4,4.1,1.5
CCCC(=O)Nc1ccc(C2C(=O)c3ccccc3C2=O)cc1,-2.4,3.3,-2.6,5.0
CC(C)c1ccc(NC2CCCN(C(=O)CN3CCCCC3=O)C2)cc1 (stereo unspecified),.,12.0,0.8,.
CC1(C)c2ccccc2N2CCC(=O)NC21/C=C/c1ccco1 (stereo unspecified),?,-74.8,-61.5,105.1*
O=c1cc(CO)oc(C(Nc2ccccn2)c2ccccc2Cl)c1O (stereo unspecified),3.8,16.7,25.8*,-8.0
COc1cccc(C(=O)N(C)CC2CCN(CCc3cccc(C(F)(F)F)c3)CC2)c1,9.5,2.1,9.1,1.1
CCOC(=O)c1c(C)[nH]c(C(=O)OCC(=O)N(CC(C)C)c2c(N)n(Cc3ccccc3)c(=O)[nH]c2=O)c1C,.,-26.2,-80.8,.
CCCCN1CC[C@H]2C=CC[C@@H](C(=O)Nc3ccccc3)[C@H]2C1=O,.,3.5,32.3*,.
O=C(CN1CCOCC1)NCCNC(=O)CN1CCOCC1,-2.1,4.6,11.2,0.9
Cc1ccnc(SCc2cn3c(C)cccc3n2)n1,-1.5,17.5,20.2*,5.1
CCN(CC)CCCNC(=O)c1[nH]c2ccccc2c1Sc1ccc(Cl)cc1,-5.5,-17.2,-35.2,-14.3
COCCCNC(=O)c1cc2cc(Br)ccc2oc1=O,0.6,-15.8,-6.8,2.2
CC1CCc2nc(N)c(C#N)c(-c3cccn3C)c2C1 (stereo unspecified),97.1*,-26.8,-14.6,110.9*
COC(=O)c1cc2ccccc2c([N+](=O)[O-])c1O,.,-6.7,22.7*,.
CCOc1ccc(CCNC(=O)CN2C(=O)CCSc3ccccc32)cc1,-7.0,-9.2,4.6,-9.2
SMILES,eIF4H inh,MLLE-PAM2 inh,NRP1-CendR mod,PABP FP inh
O=[N+]([O-])c1ccc(Nc2nc(NC3CCCCC3)nc(N3CCCC3)n2)cc1,-5.1,1.5,39.2*,-6.6
N#Cc1c2n(c(=S)n(-c3ccccc3[N+](=O)[O-])c1=O)CCCCC2,5.7,50.7*,-7.4,10.9
CCCNC(=O)C[C@@H]1C[C@H]2c3cc(NC(=O)c4ccc5c(c4)OCO5)ccc3O[C@H]2[C@@H](CO)O1,.,15.8,-7.4,.
CC1Cc2ccccc2N1C(=O)COC(=O)c1ccc(N(C)C)cc1 (stereo unspecified),.,13.2,0.3,.
COc1ccc(C(=O)NCCS(=O)(=O)N2CCc3ccccc3C2)cc1,.,0.7,0.7,.
Cc1ccc(S(=O)(=O)NC(C(=O)N2CCN(S(=O)(=O)c3cccc(F)c3)CC2)C(C)C)cc1 (stereo unspecified),.,27.4,2.7,.
Cc1ccc(S(=O)(=O)N2CCOCC2)cc1NCC(=O)Nc1ccc(OC(F)(F)F)cc1,.,-32.1,19.8*,.
O=C(CSc1ccc2nnc(-c3ccccc3)n2n1)N1CCCCC1,.,40.4*,-8.2,.
O=C(CSc1ccc([N+](=O)[O-])cc1)NCC1CCCCC1,3.3,13.0,25.7*,27.9
COCc1cc(Sc2ccc(OC)cc2)nc(-c2ccccc2)n1,+,-2.2,15.1,64.4
CCOCCCNC(=O)C(NC(=O)c1ccccc1O)c1ccc(Cl)cc1 (stereo unspecified),-2.8,10.0,-4.1,-12.9
COc1ccc(-n2nnc3c(SCC(=O)NCc4ccco4)ncnc32)cc1,7.2,27.9,35.7*,-3.3
C[n+]1cccc2c(Br)ccc([O-])c21,19.3,11.5,25.8*,15.6
Cc1cc(-c2cc(-c3ccc(Cl)cc3)nc(N)c2C#N)co1,?,-14.3,-56.0,43.8*
COC(=O)[C@]1(C)CCC[C@@]2(C)C3CC[C@@]4(C)C[C@]3(CCC21)CC(=O)N4C (stereo partly specified),.,2.4,13.4,.
Cc1cc(SCC(=O)N2CCN(C(=O)c3ccco3)CC2)c(C)cc1Br,.,10.7,21.8*,.
O=C(NC(=S)Nc1nc(-c2ccccc2)cs1)c1cccnc1,-6.1,16.6,-4.3,-10.2
Cc1nc2[nH]c(=S)[nH]c(=O)c2nc1C,.,41.6*,-1.4,.
Cc1c(C)n(C(=O)CSc2nc3ccccc3[nH]2)c2ccccc12,67.7*,-76.9,-17.4,51.8*
Cc1ccc2[nH]c(=O)c(CN(CCc3ccccc3)Cc3nnnn3CC3CCCO3)cc2c1 (stereo unspecified),0.9,14.1,-1.0,-3.3
COc1ccc(CCN2C(=O)/C(=C\c3ccco3)SC2=S)cc1OC,63.3*,1.2,-4.2,+
Cc1ccc(N(C(C)C(=O)Nc2ccc(S(=O)(=O)N3CCOCC3)cc2)S(C)(=O)=O)cc1C (stereo unspecified),2.0,5.7,2.5,-9.4
CCc1ccc(N2CSC3=C(C#N)C(c4cccs4)CC(=O)N3C2)cc1 (stereo unspecified),48.2,-25.0,-50.2,65.7
O=C(NC(=S)Nc1ccccc1Cl)c1cncc(Br)c1,1.4,43.2*,3.6,-6.5
COc1ccc(-c2ccc(CCC(=O)O)n2NC(N)=O)cc1,-4.8,4.0,3.7,1.8
SMILES,eIF4H inh,MLLE-PAM2 inh,NRP1-CendR mod,PABP FP inh
O=S1(=O)C[C@@H](N2CCN(CC3CC3)CC2)[C@H](COCc2ccccc2)N1,.,12.6,9.7,.
O=C(COC(=O)c1ccc2c(c1)OCO2)NC1CCCCC1,.,0.3,-21.0,.
C[n+]1cccc2ccc3c(c21)OC(N)=C(C#N)C3c1ccccc1 (stereo unspecified),12.1,-106.8,-23.5,31.4
Cc1ccc(S(=O)(=O)CCSC(=N)N)cc1,-0.9,21.2,16.3,-0.6
CC(C)(C)OC(=O)N1CCN(C(=O)c2[nH]cnc2C(=O)NCc2ccccc2)CC1,.,-3.3,33.4*,.
O=C(COc1ccccc1[N+](=O)[O-])N(C1CCCCC1)C1CCS(=O)(=O)C1 (stereo unspecified),.,-5.8,4.0,.
CCOc1ccccc1N1CCN(Cc2cn[nH]c2-c2ccc(F)cc2)CC1,5.4,-0.9,-5.7,-2.1
CCN(CC)C(=O)c1cccc(-c2csc(C(C)(O)c3ccc(OC)cc3)n2)c1 (stereo unspecified),.,2.0,6.4,.
CCNC(=S)NS(=O)(=O)c1ccc(C)cc1,0.3,41.1*,-4.5,-6.5
CCOC(=O)C1=C(C(C)=O)C(c2cccnc2)C(C#N)=C(N)O1 (stereo unspecified),55.2*,19.8,3.3,71.8*

# Compound activity as filed in PubChem.
